# Data taken from PubChem BioAssay AID2717 (Broad Institute, 2010).
# About 3,200 (1.1%) of roughly 300,000 compounds were called active. The entries come from a sample that favours actives as a whole. A number with no mark means an inactive call. No stated cut-off is given here; in the data, active means inhibition above about 75%; inconclusive means no clear call, values can overlap the other calls; inactive means below that; tested in HMLE shEcad cells.
# Test: cancer stem cell viability inhibitors, primary screen, luminescence (AID 2717)
# Settings: cancer stem cell-like cells viability, at 7.5 µM, active compounds read high
row,SMILES,inhibition
1,O=C(CCCOc1ccccc1)NNC(=O)c1ccc(Cl)cc1,-7.46%
2,O=C(COC(=O)/C=C/c1cccc(Cl)c1)NCc1cccs1,2.73%
3,COc1ccc(C2(C)ON(c3ccccc3C(F)(F)F)C2=O)cc1 (stereo unspecified),6.61%
4,CN(C(=O)COC(=O)CCCc1c[nH]c2ccccc12)c1c(N)n(Cc2ccccc2)c(=O)[nH]c1=O,-11.7%
5,C/C(N)=C(/C#N)C(=O)COC(=O)c1cc(-c2ccccc2)nc2ccc(Br)cc12,-0.788%
6,COc1cccc(/C=N/NC(=O)c2[nH]nc3c2CCc2ccccc2-3)c1O,111% (active)
7,C=CCC[C@@H](Cc1ccc(F)cc1)C(=O)OC[C@@H](C)NC(=O)[C@H](CC=C)CC(=O)N(CCO)Cc1ccccc1,-1.95%
8,Cc1nnc(N/N=C/c2ccccn2)[nH]c1=O,121% (active)
9,COc1cccc(/C=C2\C=C(c3ccc(C)cc3)OC2=O)c1OC(C)=O,-0.631%
10,O=C(COc1cccnc1[N+](=O)[O-])Nc1ccc(Cl)cc1F,-1.01%
11,CC1CCCCC1NC(=O)Cn1c(=O)cnc2ccccc21 (stereo unspecified),0.34%
12,CC(OC(=O)c1cc2ccccc2[nH]1)C(=O)N(C)c1ccccc1 (stereo unspecified),-15.8%
13,CC(=O)Nc1ccc(N2C(=O)C3C4C=CC(CC4)C3C2=O)cc1 (stereo unspecified),5.09%
14,COc1ccc2c(CC(=O)NNC(=O)c3ccccc3F)coc2c1,-7.08%
15,O=C(COC(=O)C1CCCO1)Nc1nc(-c2ccc(F)cc2)cs1 (stereo unspecified),-5.39%
16,COc1ccccc1CNC(=O)COC(=O)c1cccs1,18.5%
17,COc1ccc(Nc2ncnc3sc(-c4ccccc4)cc23)c(OC)c1,38.3%
18,O=C(COC(=O)c1ccc(F)cc1)NCC1COc2ccccc2O1 (stereo unspecified),-14.2%
19,COc1ccc(Br)cc1C(=O)NC(=S)Nc1cc(-c2nc3ccccc3[nH]2)ccc1C,86.6% (active)
20,O=C(OCC(=O)N1CCCCC1)c1ccc(OC(F)(F)F)cc1,-0.262%
21,CCCCC(=O)Nc1nc(C)c(-c2csc(Nc3ccc(Cl)cc3)n2)s1,63.1%
22,CCc1ccc(-c2nn(-c3ccccc3C)cc2C(=O)N2CCN(C3CCS(=O)(=O)C3)CC2)cc1 (stereo unspecified),-16.1%
23,CNC(=O)C(=O)N/N=C/c1ccccn1,-9.33%

row,SMILES,inhibition
1,O=C(OCC(=O)N1CCN(c2ccccc2)CC1)c1ccc([N+](=O)[O-])s1,0.421%
2,CCN1C(=O)/C(=C\N2CCN(c3cccc(Cl)c3)CC2)SC1=S,100% (active)
3,Cc1ccc(S(=O)(=O)Nc2nc(CN3CCOCC3)nc3sc(C)c(C)c23)cc1,-7.69%
4,CCn1c(C)c(C)c2cc(C(=O)N3CCN(c4cccc(C)c4C)CC3)ccc21,120% (active)
5,COc1ccc(S(=O)(=O)N2CCN(c3cnccn3)CC2)cc1,7%
6,O=C(CCc1ccccc1)Nc1ncc([N+](=O)[O-])s1,23.5%
7,CC(C)(C)C(=O)NC(NC(=S)Nc1ccc(S(N)(=O)=O)cc1)C(Cl)(Cl)Cl (stereo unspecified),-4.65%
8,N#CCc1ccc(OC(=O)c2cccnc2)cc1,9.72%
9,Cc1ccsc1C(=O)OCC(=O)NCCc1ccccc1,12.1%
10,NC(=O)CC(NC(=O)Cc1cccc2ccccc12)c1ccc(NCc2cc(F)ccc2F)c([N+](=O)[O-])c1 (stereo unspecified),4.74%
11,C=C(Br)Cn1c(CCCC)nc2ccccc21,77.7% (active)
12,O=C(N/N=C/c1ccc(O)c2ccccc12)c1cccnc1,8.51%
13,CCOC(=O)c1c(NC(=O)c2ccc(S(=O)(=O)N(C)CC3CCCO3)cc2)sc2c1CC(C)(C)NC2(C)C (stereo unspecified),62.9%
14,Cc1ccc2[nH]c(=O)c(CC(=O)O)c(-c3ccccc3)c2c1,-9.95%
15,Cc1sc2ncnc(N3CCC(C(=O)Nc4ccc(F)cc4Cl)CC3)c2c1C,4.03%
16,O=C1CSc2ccc(C(=O)NCc3ccccn3)cc2N1,-3.45%
17,COc1ccc(-c2sc3ccccc3c2-c2ccc(OCCN3CCOCC3)cc2)cc1,136% (active)
18,CCOC(=O)[C@H]1[C@H]2COc3cc(OC)ccc3[C@@H]2N2C(=O)CN(Cc3ccc(Cl)cc3)C(=O)[C@@]12C,-21.1%
19,O=C(Nc1cccc(S(=O)(=O)NC2=NCCC2)c1)c1ccc(F)cc1F,17.5%
20,CCOC(=O)c1cnc(-n2nc(C)cc2C)nc1NNc1cc(C)nc(-c2ccccc2)n1,101% (active)
21,CCC[C@H]1CCCC/C=C\CCCC(=O)OCCN1C(=O)OC(C)(C)C,-20.7%
22,COc1ccc([C@H]2CC(=O)C=C(c3ccc(CO)cc3)C2)cc1,-11%
23,CC(C)(C)OC(=O)C[C@@H]1C/C=C\C[C@@H](CC(=O)N[C@H](CO)Cc2ccccc2)C(=O)NCCOC1=O,-6.88%

row,SMILES,inhibition
1,O=C1COc2ccc(C(=O)COC(=O)CCOc3ccccc3)cc2N1,0.0702%
2,CN(CCc1ccccc1)C(=O)c1cccc(NC(=O)Cc2ccc([N+](=O)[O-])cc2)c1,-6.88%
3,CC(=O)c1ccc(OCCN2CCOCC2)cc1,-15.6%
4,COc1ccccc1C1=CC(=O)CCC1,-22.3%
5,C/C(=N\NC(=S)NC(C)C)c1ccc(C(C)(C)C)cc1,77.5% (active)
6,O=C(OCC(=O)N1CCN(C(=O)c2ccco2)CC1)c1c(Cl)cccc1Cl,-3.78%
7,CCOc1ncccc1C(=O)Nc1ccc2c(c1)OCCO2,-12.8%
8,Cc1ccc(NC(=O)c2cccc(S(=O)(=O)N3CCCc4ccccc43)c2)nc1,0.233%
9,CC(=O)Nc1ccc(C(=O)NNC(=O)CCCCC(=O)NNC(=O)c2ccc(NC(C)=O)cc2)cc1,0.726%
10,Cc1ccc2c(c1)c1ncn(Cc3ccc(F)cc3)c(=O)c1n2C,21.8%
11,CCC(CC)C(=O)N1CCN(c2cccc(C)c2C)CC1,-11.5%
12,C=CCCC(=O)Nc1nc(C)c(-c2csc(Nc3ccc(Cl)cc3)n2)s1,99% (active)
13,CC(=O)NC(CC(=O)Nc1ccc(S(=O)(=O)N2CCOCC2)cc1)c1ccccc1 (stereo unspecified),-4.54%
14,O=C(COC(=O)c1cccnc1Cl)NC12CC3CC(CC(C3)C1)C2,-4.72%
15,COC(=O)c1ccc(/C=C/c2c(-c3ccc(OC)cc3)sc3ccccc23)cc1,120% (active)
16,CCCCn1c(N)c(N(CCOC)C(=O)CSCC(=O)Nc2cccc(C)c2)c(=O)[nH]c1=O,-17.7%
17,Cc1cccc(-c2nc(Nc3ccc(O)cc3)c3ccccc3n2)c1,94% (active)
18,CC[C@]1(O)C[C@@H]2CN(CCc3c([nH]c4ccccc34)[C@@](C(=O)OC)(c3cc4c(cc3OC)N(C)[C@H]3[C@@](O)(C(=O)OC)[C@H](OC(C)=O)[C@]5(CC)C=CCN6CC[C@]43[C@@H]65)C2)C1,80.5% (active)
19,CCN1CCN(C(c2cccnc2)c2cc(Cl)c3cccnc3c2O)CC1 (stereo unspecified),77.7% (active)
20,CC(=O)C(CC(=O)N1CCCC1)C(=O)Nc1ccc(Cl)cc1 (stereo unspecified),-5.74%
21,CCCCNc1nc2c(c(=O)n(C)c(=O)n2C)n1Cc1cccc(OC)c1,-3.15%
22,CCOC(=O)[C@@H]1[C@H]2COc3ccc(Br)cc3[C@H]2N2C(=O)N(c3ccc(C)cc3)C(=O)[C@@]12C,-5.83%
23,OC(CNCC1CCCO1)Cn1c2ccc(Br)cc2c2cc(Br)ccc21 (stereo unspecified),116% (active)

row,SMILES,inhibition
1,CCOC(=O)c1c(-c2ccccc2)oc2cc(Br)c(O)cc12,47.8%
2,COCCn1c(C)cc(C(=O)CN2c3cccc4cccc(c34)S2(=O)=O)c1C,12.1%
3,Oc1ccc(CN2CCN(c3ncccn3)CC2)cc1,-8.35%
4,COc1cccc(-c2cc3nc4c(c(N5CCC6(CC5)OCCO6)n3n2)CCCC4)c1,90.5% (active)
5,COc1cccc(CNC(=O)CCCC(=O)Nc2cccc([N+](=O)[O-])c2)c1,-9.18%
6,CCCCCCCCCCOC(=O)Cn1c(COc2cccc(OC)c2)[n+](C)c2ccccc21,104% (active)
7,COc1cccc2sc(NNC(=O)c3nc4ccccc4s3)nc12,103% (active)
8,C/C(=N\NC(=S)NCc1ccccc1)c1ccc(Cl)cc1,41.6%
9,COc1cc(OC)cc(-c2c(C#Cc3ccsc3)c3cc(-c4ccc(OC)cc4F)ccc3n2C)c1,0.462%
10,Cc1cccc(OCC(=O)NCC(=O)N/N=C/c2ccc(N(C)C)cc2)c1,4.13%
11,COCCN(C(=O)c1ccco1)c1nnc(-c2ccc(OC)cc2)s1,-23%
12,CCOCc1c(C(=O)N2CCN(Cc3ccc(Br)s3)CC2)oc2ccccc12,-4.05%
13,c1ccc(-c2ccccc2OCCN2CCCCC2)cc1,0.336%
14,Clc1cccc(CN2COc3c(cc(Cl)c4cccnc34)C2)c1,118% (active)
15,CC(=O)c1c(OCC(=O)N(C)C2CCCCC2)ccc2c(C)cc(=O)oc12,-10.2%
16,Cc1ccc(OCCC(=O)Nc2ccc(S(=O)(=O)Nc3nccs3)cc2)cc1,-5.72%
17,CC(=O)c1cccc(OCC(=O)OCC(=O)Nc2cc(S(=O)(=O)N3CCCCC3)ccc2C)c1,2.55%
18,CCN(C(=O)CSc1cccc[n+]1[O-])c1ccccc1,7%
19,COC(=O)N/N=C/c1cn(CCCOc2ccc(C)cc2)c2ccccc12,25.8%
20,O=C(CC1NCCNC1=O)Nc1ccc(Oc2ccccc2)cc1 (stereo unspecified),52.9%
21,O=C(/C=C/Sc1ncn[nH]1)c1ccc(Cl)cc1,112% (active)
22,COc1ccc(C(=O)N2CCN(c3ccc(C(C)=O)cc3F)CC2)cc1S(=O)(=O)NC1CC1,1.55%
